Source: PubChem (National Center for Advancing Translational Sciences (NCATS))
Sampled rows, rich in hits. Any-hit rate of the full collection: about 2.9%.
ATXN2 expr inh = ATXN2 expression inhibition; HEK-293 ATXN2-luciferase reporter, luminescence, 24 h; Potency, µM (highest dose often 57 µM), most hits filed as inhibitors; actives 0.72% (n = 360,000); AID 1745845; also: nearly all actives have a fitted effect of over 55% in size
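qHTS (up to 57 uM final) was run with 24 h compound exposure of reporter cells at 37 °C. Each well was multiplexed: SteadyGlo luminescence measured ATXN2-luciferase expression after a fluorogenic Gly-Phe-AFC viability readout (25 uM final).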
ATXN viability = viability counter-screen for ATXN expression inhibitors. Potency, µM (series often up to 56.7 µM), actives largely listed as cytotoxic. actives 0.49% (n = 400,000). AID 651635. S2 cells (HEK-293 line with an ATXN2-luciferase reporter) viability, CellTiter-Fluor protease fluorescence, 24 h; also: nearly all actives have a fitted effect of over 40% in size
A549 viability = A549 cytotoxicity, counter-screen for Nrf2 inhibitors | A549 ARE-Fluc cells, CellTiter-Fluor viability, 18-24 h | Potency, µM (titrated, usually from 46 µM), usual class: inhibitors | actives 0.16% (n = 390,000)
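Cytotoxicity counterscreen: CellTiter-Fluor fluorescence was measured in A549 ARE_Fluc cells after 18-24 h of compound exposure in a concentration series. The subsequent BugLite luminescent read reports ARE-luciferase activity.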
Nrf2 activator = activates Nrf2 signaling | AREc32 ARE-luciferase reporter (MCF7-derived line), luminescence, 24 h | Potency, µM (highest dose often 46.1 µM), usual class: activators | actives 0.31% (n = 410,000) | AID 624171; also: nearly all actives have a fitted effect of over 65% in size
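Cells of the AREc32 ARE-luciferase line are plated in OPTI-MEM containing 5% FBS and left overnight at 37 deg C. Compounds are pinned in, incubation continues 24 hr, and firefly luciferase signal is then measured.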
Nrf2 inh = inhibitors of Nrf2 signaling; A549 ARE-Fluc reporter, luciferase luminescence, 18-24 h; AID 504444; Potency, µM (top dose mostly 46 µM), actives largely listed as inhibitors; actives 2.1% (n = 360,000); also: nearly all actives have a fitted effect of over 60% in size
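Nrf2 function is reported as luminescence of an ARE-controlled luciferase in A549 cells. Compounds were tested at several concentrations, and a CellTiter-Fluor read on the same wells flagged cytotoxicity.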
A number is an active result; - = inactive; ? = inconclusive; . = no result shown; [ ] = another dose, or the depositor's remark. Calls follow the shape of the dose curve; as a rule, active = well fitted curve in the direction sought with a large enough effect; inconclusive = small, poorly fitted or top-dose-only effect, or another doubt; inactive = no such curve, though single readings can be large; an effect the other way counts as inactive or inconclusive.

SMILES	ATXN2 expr inh	ATXN viability	A549 viability	Nrf2 activator	Nrf2 inh
O=C(Nc1cccnc1)c1ccc(Cl)c(S(=O)(=O)N2CCc3ccccc32)c1	-	-	-	-	?
N#Cc1c([N+](=O)[O-])cc([N+](=O)[O-])cc1S(=O)(=O)Cc1ccccc1	?	31.6µM	-	?	?
CSCC[C@H](NC(=O)OC(C)(C)C)c1nnc(SCc2ccccc2)o1	-	-	-	-	.
c1ccc(CSc2ncnc3c2oc2ccccc23)cc1	-	-	-	-	?
Cc1ccc(Cl)cc1N1CCN(C(=O)C2CCN(S(=O)(=O)Cc3ccccc3)CC2)CC1	-	-	-	-	?
CCOc1ccc(NC(=S)N2CCN(S(C)(=O)=O)CC2)cc1	-	-	-	-	-
CCOc1ccc(S(=O)(=O)NCc2ccco2)c2ccccc12	-	-	-	13µM	-
COc1ccc(-c2cc3nc4n(c(=O)c3s2)CCC4)cc1	5µM	-	-	-	?
CC(C)(C)c1ccc(C(=O)Nc2ccc(NC(=O)c3ccco3)cc2)cc1	?	-	?	-	9.2µM
O=C(OCC(=O)N1CCN(C(=O)c2ccco2)CC1)c1cccc(F)c1	-	-	-	-	-
CC1CCC2(CC1)NC(=O)N(Cc1cccc(C(F)(F)F)c1)C2=O (stereo not drawn)	-	-	-	-	18.4µM
CCC(=O)N(C1=C(NC)C(=O)c2ccccc2C1=O)C(C)C	.	?	?	-	16µM
CCOc1ccc(NC(=O)CN(C)C(=O)CSC(C)C(=O)Nc2cc(C)on2)cc1OCC (stereo not drawn)	-	?	-	-	-
CC(NC(=O)/C(C#N)=C/c1ccc(Cl)c([N+](=O)[O-])c1)c1ccccc1 (stereo not drawn)	.	22µM	-	-	-
Cc1cc2c(s1)c1cnn(Cc3ccc(Cl)c(Cl)c3)c(=O)c1n2C	.	.	-	.	-
O=C(/C=C/c1ccncc1)c1ccc2c(c1)OCCO2	-	?	-	-	?
c1ccc(CCNc2ncnc3sccc23)nc1	.	-	?	-	8.2µM
Cc1nnc(SCC(=O)Nc2ccc(N3CCOCC3)cc2)n1-c1ccccc1	-	-	-	-	-
O=C1N(Cc2cccnc2)C[C@@H]2C[C@@H](c3cccc(Oc4ccccc4)c3)N3CCC[C@@]123	-	-	-	-	-
CCOc1ccc(C(=O)CCC(=O)N(CC)CC(=O)NCc2cccs2)cc1	-	-	-	-	-
COc1ccc(CNC(=O)CN2N=C(c3ccc(Cl)cc3)CCC2=O)cc1	.	.	-	-	.
Cc1ccnc(Nc2nc(-c3c(C)nc4sccn34)cs2)c1	.	.	-	-	21µM
Cc1cc(-c2nnc(CCC(=O)NC(C)(C)C34CC5CC(CC(C5)C3)C4)o2)no1	-	-	-	-	-
CN1CCN(c2ccc(S(=O)(=O)N3CCCCC3)cc2NC(=O)/C=C/c2ccc(Cl)c([N+](=O)[O-])c2)CC1	22µM	?	-	-	?
CCOc1ccc(NC(=O)Cn2c(=O)n(Cc3ccc(C(=O)NCc4ccc(C)cc4)cc3)c(=O)c3ccccc32)cc1	-	-	-	-	18µM
SMILES	ATXN2 expr inh	ATXN viability	A549 viability	Nrf2 activator	Nrf2 inh
COc1cc(C(=O)NC2CC(C)CC(C)(C)C2)cc(OC)c1OC (stereo not drawn)	.	-	.	-	.
O=C(Cn1cnc2c(OCc3ccccc3)ncnc21)NCCCN1CCCC1=O	-	-	-	-	-
COc1ccc2c(c1)c[n+](C)c1c3cc(OC)c(OC)cc3ccc21	18µM	?	.	-	.
O=[N+]([O-])c1ccccc1/C=N/Nc1nccnc1Cl	-	-	-	6.31µM	.
c1ccc2c(c1)Nc1cc3ccccc3cc1S2	-	-	-	-	?
CC/C(=N\NC(N)=O)c1ccc(OC)c(OC)c1	-	-	-	-	-
CC(=O)COC(=O)C1CCN(S(=O)(=O)c2cc([N+](=O)[O-])ccc2Cl)CC1	-	-	-	14µM	-
Cc1nc2cc(NC(=O)c3ccc(S(=O)(=O)N(C)c4ccccc4)cc3)ccc2o1	?	?	-	-	8.2µM
CC1(C)OC(=O)C(=NNc2ccc(Cl)cc2)C(=O)O1	-	?	-	-	-
